Pf growth 48h = Primary qHTS for delayed death inhibitors of the malarial parasite plastid, 48 hour incubation; P. falciparum luciferase growth in erythrocytes, 48 h; Potency, µM (series often up to 28.7 µM), most hits filed as inhibitors; hit rate 5.9% among 310,000
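Luciferase-expressing parasites in RBCs, 2% Hct / 0.1% parasitemia final; RPMI 1640 + 0.5% Albumax; 37 C, 5% CO2, one generation; luminescence read-out, lower signal = inhibition.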
HCV inhibitor = qHTS Assay for Inhibitors of Hepatitis C Virus (HCV); hit rate 3.4% among 340,000; Potency, µM (top dose mostly 41.8 µM), usual class: inhibitors; Huh7.5.1 HCVcc-Cre infection, luciferase reporter, 44 h
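Cells seeded at 1,000/well and cultured 4 h, then compounds added followed by HCVcc-Cre virus (~0.5 moi). After 44 h further culture, luciferase substrate was added, plates held 15 min at room temperature, and luminescence read for 15 sec.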
HCMV antiviral = qHTS Assay for inhibitors of the human cytomegalovirus (HCMV) | HFF cells, HCMV-luciferase reporter, 72 h; stronger effect = lower value | activity change, negative = inhibition, % at 57.5 µM | hit rate 4.5% among 410,000 | AID 1259415, 2018; in the data active means activity change below about -60%; inconclusive means no clear call, values can overlap the other calls; inactive means above about -39%
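HFF cells seeded 16 h at 37C, treated with compounds, infected with luciferase-reporter HCMV at MOI 1 PFU/cell; luciferase read at 72 h post infection, normalized to buffer-only and Salinomycin controls.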
Pf growth 96h = Primary qHTS for delayed death inhibitors of the malarial parasite plastid, 96 hour incubation | P. falciparum luciferase reporter growth, 96 h | Potency, µM (doses to about 28.7 µM), most hits filed as inhibitors | hit rate 6.9% among 320,000 | AID 504834, 2011
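Two parasite generations (96 h, 37 C, 5% CO2) of compound exposure in infected erythrocytes (0.05% parasitemia, 2% hematocrit). Luciferase-reporter P. falciparum; decreased luminescence indicates inhibited growth, aimed at apicoplast-acting delayed death.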
Each line names hits and unclear results; the compound was inactive in the other large screens. Shown are actives, neighbours in structure and some others; about 13% of the full set was active somewhere. Unless noted, the call rests on the fitted dose curve; in most records, active means well fitted inhibition curve with a large enough effect; inconclusive means small, poorly fitted or top-dose-only effect, or another doubt; inactive means no such curve, though single readings can be large or run the other way.

COc1cc(OC)cc(C(=O)N[C@H](C(=O)Nc2cc(C)cc(C)c2)C(C)C)c1	Pf growth 48h inconclusive, HCV inhibitor inconclusive, HCMV antiviral -76, Pf growth 96h inconclusive
CCN(CC)C(=O)Oc1ccc(Cl)c2cccnc12	none
CCC(CC)C(=O)Nc1nc(-c2ccc3c(c2)CCN3C(=O)C2CC2)c(C)s1	HCV inhibitor inconclusive, HCMV antiviral -101.7, Pf growth 96h inconclusive (no result: Pf growth 48h)
COc1cc(Cl)c(C)cc1NC(=O)CSc1nc2ccccc2o1	HCV inhibitor inconclusive, Pf growth 96h 10µM
O=C1Cc2c([nH]c3ccc([N+](=O)[O-])cc23)-c2ccccc2N1	HCV inhibitor inconclusive, HCMV antiviral -98.1 (no result: Pf growth 48h, Pf growth 96h)
Oc1c(I)cc(Cl)c2cccnc12	Pf growth 48h inconclusive, HCV inhibitor inconclusive, Pf growth 96h inconclusive
CC(=NNc1nc2ccccc2o1)c1ncccn1	HCV inhibitor 3.55µM, HCMV antiviral -76.8 (no result: Pf growth 48h, Pf growth 96h)
CC(C)CCNc1nc2c(S(=O)(=O)c3ccc(Br)cc3)nnn2c2ccsc12	none (no result: Pf growth 48h, HCV inhibitor, Pf growth 96h)
COc1ccc(S(=O)(=O)N(CC(=O)NCc2ccco2)C2CCCCC2)cc1OC	Pf growth 48h inconclusive
O=C(Cn1c(-c2cccs2)cc2cc(Cl)ccc21)N1CCN(c2ccccc2)CC1	none (no result: Pf growth 48h, HCV inhibitor, Pf growth 96h)
CCSc1nnc(-c2cccc(S(=O)(=O)N(C)C)c2)n1-c1cc(OC)ccc1OC	Pf growth 48h inconclusive, HCV inhibitor inconclusive, Pf growth 96h inconclusive
COc1cc(NC(=O)CCc2c(C)nn(-c3ccc(N4CCCCC4)nn3)c2C)cc(OC)c1OC	none (no result: Pf growth 48h, HCV inhibitor, Pf growth 96h)
O=C(NCc1nnc(SCc2ccc(F)cc2)n1-c1ccccc1)C12CC3CC(CC(C3)C1)C2	Pf growth 48h 9.3µM, Pf growth 96h inconclusive
COc1cc(CN2CCCC(N3CCN(c4ccccc4C)CC3)C2)ccc1O (stereo not drawn)	Pf growth 48h 8.3µM, HCV inhibitor inconclusive
N#Cc1ccccc1S(=O)(=O)N1CCN(c2nc(-c3cccnc3)nc3ccccc23)CC1	Pf growth 48h 9.3µM, HCV inhibitor inconclusive, Pf growth 96h 4.7µM
COc1ccc(-c2cc(C(=O)Oc3ccc(C)c(C)c3)c3ccccc3n2)cc1	none (no result: Pf growth 48h, HCV inhibitor, Pf growth 96h)
CCOc1ccc(CCNC(=O)Cn2nnc(-c3ccccc3)n2)cc1OCC	none (no result: Pf growth 48h, HCV inhibitor, Pf growth 96h)
CSCCC(NC(=O)c1ccccc1)C(=O)NCCc1ccccc1 (stereo not drawn)	none
O=C(NNC(=O)c1csc(-c2cccnc2)n1)c1ccccc1	Pf growth 48h inconclusive, Pf growth 96h 10.4µM
O=C(c1ccc2c(c1)N(Cc1ccc(F)cc1)C(=O)c1ccccc1S2=O)N1CCC(Cc2ccccc2)CC1 (stereo not drawn)	HCMV antiviral -78.4 (no result: Pf growth 48h, HCV inhibitor, Pf growth 96h)
O=C(NNC(=O)c1ccncc1)Nc1cccc(C(F)(F)F)c1	none
O=S(=O)(c1ccc(-c2ccon2)s1)N1CCCC1	none
CC(C)Nc1nc(Cl)nc(NNC(=O)C(C)Oc2ccccc2)n1 (stereo not drawn)	Pf growth 96h 1.7µM
CCOP(=S)(OCC)Oc1ccc2c(C)c(Cl)c(=O)oc2c1	Pf growth 48h inconclusive, HCV inhibitor inconclusive, Pf growth 96h inconclusive
Cc1cc(NC(=O)c2cc(-c3ccc(Cl)cc3)on2)nn1Cc1ccc(Cl)cc1	none (no result: Pf growth 48h, HCV inhibitor, Pf growth 96h)
N/C(=N\OC(=O)C12CC3CC(CC(C3)C1)C2)c1cccnc1	Pf growth 48h inconclusive, HCV inhibitor inconclusive, Pf growth 96h inconclusive
Cc1cc(NC(=O)CSc2ccc(Cl)cc2)no1	Pf growth 96h inconclusive
CCOc1ccc2[nH]c3c(NCCO)ncnc3c2c1	none
COC(=O)c1ccc(NC(=O)CCc2c(C)nn(-c3ccc(N4CCCCC4)nn3)c2C)cc1	none (no result: Pf growth 48h, HCV inhibitor, Pf growth 96h)
COC(=O)c1c(NC(=O)CCCOc2ccc(C(C)(C)C)cc2)sc2c1C(C(=O)OC)CC2 (stereo not drawn)	HCMV antiviral -84 (no result: Pf growth 48h, HCV inhibitor, Pf growth 96h)
C/C(=N\OCC(=O)Nc1ccccc1C(C)(C)C)c1ccc2c(c1)OCCO2	Pf growth 48h 9.28µM, HCV inhibitor inconclusive, HCMV antiviral inconclusive, Pf growth 96h inconclusive
COc1ccc(NC(=O)C2CCN(c3cc(-c4ccccc4)nc4ncnn34)CC2)cc1OC	Pf growth 48h inconclusive, HCMV antiviral -89, Pf growth 96h inconclusive
NC(N)=NCCCC(NC(=O)c1ccccc1)C(=O)Nc1ccc([N+](=O)[O-])cc1 (stereo not drawn)	Pf growth 48h inconclusive, Pf growth 96h 9.28µM
N/C(=N\OC(=O)N1CCOCC1)c1ccccc1	Pf growth 48h 6.6µM, HCMV antiviral inconclusive, Pf growth 96h 8.3µM
c1ccc(N2CCN(c3nc(NCc4ccco4)c4ccccc4n3)CC2)cc1	Pf growth 48h 2.3µM, HCV inhibitor 1µM, Pf growth 96h 2.3µM

Assay outcomes as filed in PubChem BioAssay.
